The values below come from PubChem BioAssay (NCI).

A short description of test [1]: NCI Yeast Anticancer Drug Screen. Data for the rad50 strain (AID 155).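 Also: 0% = growth of vehicle-only cultures of the same strain.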 Conditions: S. cerevisiae rad50 strain growth inhibition, hits give high values. In a few lines:
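A DNA repair-deficient yeast mutant serves as the test organism; compound-induced growth inhibition is calculated against vehicle-treated cells.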

Test [2] in a line: NCI Yeast Anticancer Drug Screen. Data for the mec2-1 strain (AID 157). The conditions noted are these: S. cerevisiae mec2-1 strain, hits give high values. An outline of the steps:
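Readout is yeast growth inhibition, normalised to vehicle-treated controls, in the mec2-1 strain exposed to compound.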

Test [3] can be described thus: NCI Yeast Anticancer Drug Screen. Data for the sgs1 mgt1 strain (AID 161).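 Also: 0% = growth of cultures given vehicle only.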 The conditions noted are these: S. cerevisiae sgs1 mgt1 strain, hits give high values. An outline of the steps: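 Growth of a repair-deficient yeast mutant was monitored after compound treatment and expressed as inhibition relative to vehicle-treated cultures.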
Test [4] is described as follows: NCI Yeast Anticancer Drug Screen. Data for the cln2 rad14 strain (AID 165).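 Also: 0% = growth equal to vehicle treated cultures.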 The conditions noted are these: S. cerevisiae cln2 rad14 strain, hits give high values. An outline of the steps: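 Relative to vehicle controls, growth inhibition of compound-treated cln2 rad14 yeast was recorded.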
Test [5] in a line: NCI Yeast Anticancer Drug Screen. Data for the bub3 strain (AID 167). The conditions noted are these: S. cerevisiae bub3 mutant strain, hits give high values. In a few lines: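 Inhibition values come from growth of compound-treated mutant yeast normalised to vehicle-treated controls.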
The nature of test [6]: NCI Yeast Anticancer Drug Screen. Data for the mlh1 rad18 strain (AID 175). The conditions noted are these: S. cerevisiae mlh1 rad18 strain growth inhibition, hits give high values. An outline of the steps:
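Test agents were incubated with a yeast strain of defined genotype (DNA damage repair defect). Inhibition of growth was derived by comparison with vehicle-exposed cultures.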

[7] abbreviates: at 5.0 µM (retest, dose inferred, filed as 0.5).
[8] abbreviates: at 50.0 µM (retest, dose inferred, filed as 5.0).

About 79,000 compounds went through this panel and 15% of them were active in at least one assay; those are over-represented in the sample as a whole. A number with no mark means an inactive call. Active and inactive are the calls of the source. Rule as the data show it: active = growth inhibition above about 70%; inactive = the rest.

On to `Brc1c2nc3ccccc3nc2n2ccc3ccccc3c12`, for which the growth inhibition in test [1] (setting [7]) is -37%; in test [1] (setting [8]), 59%; in test [1] (at 50.0 µM), 47.8%; in test [2] (setting [7]), -11%; in test [2] (setting [8]), 86% (active); in test [2] (at 50.0 µM), 43%. Further, the growth inhibition was -18% in test [3] (setting [7]); 78% (active) in test [3] (setting [8]); 54.5% in test [3] (at 50.0 µM); -14% in test [4] (setting [7]); 83% (active) in test [4] (setting [8]); 44.1% in test [4] (at 50.0 µM). Also, the growth inhibition in test [5] (setting [7]) is -37%; in test [5] (setting [8]), 83% (active); in test [5] (at 50.0 µM), 21%; in test [6] (setting [7]), -38%; in test [6] (setting [8]), 69%; in test [6] (at 50.0 µM), 59.5%.

As to `ClCc1ccccc1Cc1ccccc1`, the growth inhibition in test [1] (setting [7]) was 18%; in test [1] (setting [8]), 82% (active); in test [1] (at 50.0 µM) it was 98.6% (active); in test [2] (setting [7]), 21%; in test [2] (setting [8]), 63%; in test [2] (at 50.0 µM) it was 95.2% (active). The growth inhibition in test [3] (setting [7]) was 27%; in test [3] (setting [8]) it was 83% (active); in test [3] (at 50.0 µM), 97.8% (active); in test [4] (setting [7]), -1%; in test [4] (setting [8]), 35%; in test [4] (at 50.0 µM) it was 94.5% (active). The growth inhibition is -5% in test [5] (setting [7]); 58% in test [5] (setting [8]); 97.6% (active) in test [5] (at 50.0 µM); 35% in test [6] (setting [7]); 85% (active) in test [6] (setting [8]); 98% (active) in test [6] (at 50.0 µM).

As for `C/C(=N\NC(=S)Nc1ccc(N(C)C)cc1)c1ccccn1`, the growth inhibition is -1% in test [1] (setting [7]); 23% in test [1] (setting [8]); 72.2% (active) in test [1] (at 50.0 µM); -4% in test [2] (setting [7]); 68% in test [2] (setting [8]); 97.5% (active) in test [2] (at 50.0 µM). The growth inhibition in test [3] (setting [7]) was -2%; in test [3] (setting [8]), 74% (active); in test [3] (at 50.0 µM), 79.7% (active); in test [4] (setting [7]), 1%; in test [4] (setting [8]), 72% (active); in test [4] (at 50.0 µM) it was 31.8%. The growth inhibition in test [5] (setting [7]) is -1%; in test [5] (setting [8]), 35%; in test [5] (at 50.0 µM), 46.3%; in test [6] (setting [7]) it was -7%; in test [6] (setting [8]), 78% (active); in test [6] (at 50.0 µM) it was 82.3% (active).

Turning to `CC(C)(CCCCC(C)(C)NCC1COc2ccccc2O1)NCC1COc2ccccc2O1` (stereo not given), the growth inhibition is 3% in test [1] (setting [7]); 73% (active) in test [1] (setting [8]); 94.6% (active) in test [1] (at 50.0 µM); -8% in test [2] (setting [7]); 81% (active) in test [2] (setting [8]); 96% (active) in test [2] (at 50.0 µM). In addition, the growth inhibition is -10% in test [3] (setting [7]); 64% in test [3] (setting [8]); 96.8% (active) in test [3] (at 50.0 µM); 0% in test [4] (setting [7]); 76% (active) in test [4] (setting [8]); 95% (active) in test [4] (at 50.0 µM). Moreover, the growth inhibition in test [5] (setting [7]) is -15%; in test [5] (setting [8]) it was 79% (active); in test [5] (at 50.0 µM), 97.4% (active); in test [6] (setting [7]), 2%; in test [6] (setting [8]), 74% (active); in test [6] (at 50.0 µM) it was 96.2% (active).

As to `COC(=O)C1=C(C)NC(C)=C(C(=O)OC)C1c1ccc(NCc2ccccc2)c([N+](=O)[O-])c1`, the growth inhibition is 4% in test [1] (setting [7]); 59% in test [1] (setting [8]); 16.9% in test [1] (at 50.0 µM); 0% in test [2] (setting [7]); 53% in test [2] (setting [8]); 3.65% in test [2] (at 50.0 µM). Further, the growth inhibition in test [3] (setting [7]) was -1%; in test [3] (setting [8]), 73% (active); in test [3] (at 50.0 µM) it was 12.3%; in test [4] (setting [7]) it was 0%; in test [4] (setting [8]), 74% (active); in test [4] (at 50.0 µM), 0.55%. For the same compound, the growth inhibition in test [5] (setting [7]) is 1%; in test [5] (setting [8]), 68%; in test [5] (at 50.0 µM), 6.45%; in test [6] (setting [7]), 0%; in test [6] (setting [8]) it was 71% (active); in test [6] (at 50.0 µM), 40.1%.

With `Cc1cccc(C)c1NC(=O)CSC(N)=O`, the growth inhibition in test [1] (setting [7]) is 4%; in test [1] (setting [8]), 22%; in test [1] (at 50.0 µM), 72.2% (active); in test [2] (setting [7]), -1%; in test [2] (setting [8]), 24%; in test [2] (at 50.0 µM) it was 65%. In addition, the growth inhibition in test [3] (setting [7]) is 0%; in test [3] (setting [8]) it was 22%; in test [3] (at 50.0 µM), 87.2% (active); in test [4] (setting [7]), 5%; in test [4] (setting [8]), -1%; in test [4] (at 50.0 µM) it was 56.1%. Also, the growth inhibition in test [5] (setting [7]) was 4%; in test [5] (setting [8]), 42%; in test [5] (at 50.0 µM) it was 75.5% (active); in test [6] (setting [7]), 7%; in test [6] (setting [8]) it was 26%; in test [6] (at 50.0 µM), 73.2% (active).

On to `CC1(c2ccc(Cl)cc2)OC(=O)C(=Cc2ccc([N+](=O)[O-])s2)C(=O)O1` (stereo not given), for which the growth inhibition in test [1] (setting [7]) is 26%; in test [1] (setting [8]), 99% (active); in test [1] (at 50.0 µM) it was 51.5%; in test [2] (setting [7]), 15%; in test [2] (setting [8]), 99% (active); in test [2] (at 50.0 µM), 40.4%. The growth inhibition in test [3] (setting [7]) is 49%; in test [3] (setting [8]) it was 99% (active); in test [3] (at 50.0 µM) it was 88.9% (active); in test [4] (setting [7]) it was 44%; in test [4] (setting [8]) it was 99% (active); in test [4] (at 50.0 µM), 52.4%. Also, the growth inhibition in test [5] (setting [7]) is 45%; in test [5] (setting [8]), 99% (active); in test [5] (at 50.0 µM) it was 84.7% (active); in test [6] (setting [7]), 18%; in test [6] (setting [8]), 82% (active); in test [6] (at 50.0 µM) it was 92.9% (active).

For the compound `CCc1nc(N)nc(N)c1-c1ccc(NCCCCCCCCCCCCN)c([N+](=O)[O-])c1`, the growth inhibition was -18% in test [1] (setting [7]); 99% (active) in test [1] (setting [8]); 94.2% (active) in test [1] (at 50.0 µM); -11% in test [2] (setting [7]); 99% (active) in test [2] (setting [8]); 99.2% (active) in test [2] (at 50.0 µM). In addition, the growth inhibition was -1% in test [3] (setting [7]); 99% (active) in test [3] (setting [8]); 40.4% in test [3] (at 50.0 µM); -24% in test [4] (setting [7]); 98% (active) in test [4] (setting [8]); 87% (active) in test [4] (at 50.0 µM). Besides, the growth inhibition in test [5] (setting [7]) is -5%; in test [5] (setting [8]), 99% (active); in test [5] (at 50.0 µM) it was 98.5% (active); in test [6] (setting [7]) it was -19%; in test [6] (setting [8]), 99% (active); in test [6] (at 50.0 µM), 98.7% (active).

Consider `C/C=C/C=C/C(=O)Nc1ccc([N+](=O)[O-])cc1`, for which the growth inhibition in test [1] (setting [7]) is 0%; in test [1] (setting [8]), 53%; in test [1] (at 50.0 µM) it was 39.8%; in test [2] (setting [7]) it was -5%; in test [2] (setting [8]) it was 39%; in test [2] (at 50.0 µM), -0.4%. The growth inhibition is -1% in test [3] (setting [7]); 74% (active) in test [3] (setting [8]); 87% (active) in test [3] (at 50.0 µM); -9% in test [4] (setting [7]); 16% in test [4] (setting [8]); 10.7% in test [4] (at 50.0 µM). For the same compound, the growth inhibition in test [5] (setting [7]) is 0%; in test [5] (setting [8]), 63%; in test [5] (at 50.0 µM), 36.4%; in test [6] (setting [7]), 0%; in test [6] (setting [8]), 32%; in test [6] (at 50.0 µM), 32.4%.

Turning to `Cc1ccc(S(=O)(=O)NNc2nc(N(C)C)nc(N(C)C)n2)cc1`, the growth inhibition was 1% in test [1] (setting [7]); 7% in test [1] (setting [8]); 9.15% in test [1] (at 50.0 µM); 7% in test [2] (setting [7]); 14% in test [2] (setting [8]); 5.4% in test [2] (at 50.0 µM). Further, the growth inhibition in test [3] (setting [7]) was 3%; in test [3] (setting [8]), 13%; in test [3] (at 50.0 µM) it was 5.5%; in test [4] (setting [7]), 4%; in test [4] (setting [8]), 4%; in test [4] (at 50.0 µM), 52.2%. For the same compound, the growth inhibition is -1% in test [5] (setting [7]); 4% in test [5] (setting [8]); 4.4% in test [5] (at 50.0 µM); 2% in test [6] (setting [7]); 8% in test [6] (setting [8]); 3.85% in test [6] (at 50.0 µM).
